Screening results: PubChem BioAssay, National Center for Advancing Translational Sciences (NCATS)
JMJD2A Tudor: blocks the human JMJD2A Tudor domain | O75164 | Potency, µM (doses to about 114 µM), inactives show at the highest dose activity change, negative = inhibition, hits mostly inhibitors | hit rate 4.4% among 390,000 | AlphaScreen JMJD2A-Tudor / H3K4me3 peptide binding; further: on the % scale 0 is the no-effect control and ±100 the full control effect; nearly all actives have a fitted effect of over 50% in size
G9a inh: blocks human histone lysine methyltransferase G9a | G9a H3K9 monomethylation, AlphaScreen, 2 h | Q96KQ7 | hit rate 8.8% among 350,000 | Potency, µM (highest dose often 102 µM), for inactives: at the highest dose activity, negative = inhibition, most hits filed as inhibitors; further: on the % scale 0 is the no-effect control and ±100 the full control effect; nearly all actives have a fitted effect of over 75% in size
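Enzyme 20 nM + cpd, 15 min RT; add b-H3K9 pep 500 nM / SAM 20 uM; 2 h RT; anti-H3K9me1 Ab 0.5 ug/mL + SA donor / anti-rabbit acceptor beads 20 ug/mL each, 10 min; AlphaScreen read.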
HP1b chromo inh: inhibitors of HP1-beta chromodomain binding to methylated histone tails. P83916. AlphaScreen HP1-beta / biotin-H3K9me3 peptide binding. Potency, µM (top dose mostly 114 µM), without a hit: at the top dose activity change, negative = inhibition, most hits filed as inhibitors. hit rate 0.56% among 390,000. AID 540317; further: nearly all actives have a fitted effect of over 70% in size
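HP1-beta protein (50 nM final) preincubated 30 min at room temperature with biotinylated H3(1-18)K9me3 peptide (50 nM) in PBS pH 7.4, 0.01% Tween-20, then compound added for 30 min. AlphaScreen streptavidin donor/nickel chelate acceptor beads (10 ug/mL final), 30 min dark, luminescence read.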
GLS inhibitor: blocks human kidney-isoform glutaminase activity. GLS enzymatic activity, qHTS titration. Potency, µM (series often up to 45.5 µM), without a hit: at the highest dose activity change, negative = inhibition, most hits filed as inhibitors. hit rate 0.21% among 410,000. AID 624170; further: on the % scale 0 is the no-effect control and ±100 the full control effect
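Human kidney-isoform GLS in 45 mM KH2PO4 pH 8.2, 0.02% Tween-20, with compound, started with 1mM L-Glutamine (added stock). Glutamate oxidase/HRP/Amplex red coupled fluorescence read at start and after 30 min at RT.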
BAZ2B inh: blocks human BAZ2B; Q9UIF8; AlphaScreen BAZ2B-H3K14Ac peptide displacement; Potency, µM (doses to about 114 µM), for the others: top-dose activity change, negative = inhibition, most hits filed as inhibitors; hit rate 4.4% among 360,000; AID 504333; further: on the % scale 0 is the no-effect control and ±100 the full control effect; nearly all actives have a fitted effect of over 60% in size
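In this displacement format the biotinylated H3(5-23) peptide acetylated at Lys14 serves as ligand at 50 nM, with BAZ2B at 50 nM in PBS pH 7.4 containing 0.01% Tween-20. Donor and acceptor beads are 10 ug/mL final.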
* hit, by the source's call; ? = inconclusive; . = no result shown; [ ] = remark or other dose. This is a sample that favours compounds with a hit; in the whole collection about 10% have one here. The call rests on the fitted dose curve; in most records, active means well fitted curve in the direction sought with a large enough effect; inconclusive means small, poorly fitted or top-dose-only effect, or another doubt; inactive means no such curve, though single readings can be large; an effect the other way counts as inactive or inconclusive. Potency means the concentration at half of the fitted maximal effect.

SMILES	JMJD2A Tudor	G9a inh	HP1b chromo inh	GLS inhibitor	BAZ2B inh
COc1cccc(Nc2nc(Nc3ccc(Cl)c(C(=O)O)c3)nc(C)c2[N+](=O)[O-])c1	?	?	-5%	26%	50µM*
COc1cccc(C=NNc2nnc(NN=Cc3cccc(OC)c3OC)c3ccccc23)c1OC	35µM*	.	?	19%	.
CCCCN(Cc1ccco1)C(=O)C1CCCN(c2ncnc3c2nc2n3CCCCC2)C1 (stereo not given)	?	79µM*	37%	-5%	?
O=C(c1cc(C(F)(F)F)cc(C(F)(F)F)c1)N1CCC2(CC1)CCN(c1ccccn1)CC2	.	-3%[12.7 µM]	.	.	.
O=C(O)c1ccc(S(=O)(=O)/N=C2\C=C(Nc3ccccc3F)C(=O)c3ccccc32)cc1	40µM*	13µM*	40µM*	5%	22µM*
CC(Sc1nnc(C2CC2)n1-c1ccccc1)C(=O)N1CCCC1 (stereo not given)	?	8%[0.501 µM]	51%	-5%	?
COc1cccc(-c2nccc(NCc3ccc(OC)cc3OC)n2)c1	.	5%[0.501 µM]	.	.	.
COc1ccc(/C=C(/C(=O)c2ccc(Cl)cc2Cl)n2cncn2)cc1	-32%	-14%[59 µM]	2%	13%	-10%
CCc1nc(SCC(=O)Nc2ccc(C(=O)O)cc2)n[nH]1	-14%	45µM*	92%	3%	-4%
Cc1c(CC(=O)NCC(=O)O)c(=O)oc2cc3occ(-c4ccccc4)c3cc12	-12%	0%	25%	4µM*	0%
C=CCNC(=S)Nc1cccc(NC(=S)NCC=C)c1	-17%	4%	43%	9%	-1%
CCN(CC)C(=O)C1=C(C)N(Cc2ccccc2)C(=O)C(CC(=O)NC2CC2)C1 (stereo not given)	.	.	.	-1%	.
O=C(O)CNc1cccc(-c2nn3c(=O)cc(N4CCNCC4)nc3s2)c1	-18%	.	.	.	.
CN1CCN(c2ccc(S(=O)(=O)N3CCCCC3)cc2NC(=O)COc2ccc(F)cc2)CC1	?	28µM*	-13%	-6%	?
COc1ccc(C(C)=O)c(OC(=O)c2ccc(OC)c(OC)c2)c1	-5%	14%[12.7 µM]	29%	-1%	-3%
CC(=O)NCCc1c(Cc2ccccc2)[nH]c2ccccc12	.	19%[59 µM]	.	.	.
Fc1cccc(Cc2c(-c3cccc(Cl)c3)nc3ccc(Cl)cn23)c1	.	.	.	17%	.
Cc1cc(OC(C)C(=O)NCCCN2CCOCC2)c2c(C)cc(=O)oc2c1 (stereo not given)	-6%	17%[0.0925 µM]	79µM*	7%	0%
Cc1nc2ccccn2c1-c1csc(NCc2ccco2)n1	-34%[57.1 µM]	8.9µM*	2%	1%	50µM*
COC(=O)C1=C(CSc2nc3ccccc3s2)NC(=O)NC1c1ccc(F)cc1 (stereo not given)	-10%	40µM*	-4%	?	5%
CC(NC(=O)C1CCN(C(=O)c2ccc(F)cc2)CC1)c1ccc(-n2ccnc2)cc1 (stereo not given)	-20%	?	32%	-1%	8%
CCN(CC)CCCn1c(=S)[nH]c2ccccc2c1=O	56µM*	?	29%	9%	-30%
O=c1cnnc(N/N=C/c2cccs2)[nH]1	-28%	.	16%[57 µM]	4%	79µM*
S=c1[nH]nc(COc2cccc3ccccc23)n1Cc1ccccc1	-13%	-30%	29%	6%	-8%
COC(=O)c1ccccc1NC(=O)N1CCC(N2CCN(Cc3ccc(F)cc3)C(=O)C2=O)CC1	-15%	-1%[59 µM]	-3%	-6%	-3%
COc1ccc(N2CSC3=C(C#N)C(c4cccc(OC)c4OC)CC(=O)N3C2)cc1 (stereo not given)	20µM*	2µM*	?	-1%	?
O=C(NNc1ccccc1)c1sc2ccccc2c1Cl	-29%	.	16%	.	.
Cc1c(C=O)c(Cl)n(C)c(=O)c1C#N	79µM*	40µM*	12%	2%	56µM*
S=c1[nH]nc(Cc2ccccc2)n1-c1cccc2ccccc12	25µM*	10µM*	6%	13µM*	-32%
